Assay outcomes: PubChem BioAssay, National Center for Advancing Translational Sciences (NCATS)
KB-3-1 cytotox: qHTS assay for MDR1-selective chemotherapeutics: Primary screen using the parental adenocarcinoma cell KB-3-1 | KB-3-1 viability, CellTiter-Glo ATP luminescence, 72 h | Potency, µM (series often up to 46.1 µM), usual class: cytotoxic | 400,000 tested, 1.4% active; further: nearly all actives have a fitted effect of over 60% in size
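Here the drug-naive KB-3-1 line serves as comparator for MDR sub-line selectivity; cells received compound titrations, 72 h at 37 °C, then CellTiter-Glo readout.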
PINK1 expr mod: A Quantitative High throughput Screen to Identify Chemical Modulators of PINK1 Expression. PINK1 immunofluorescence, high-content cytometry, 24 h. Potency, µM (doses to about 76.6 µM), actives largely listed as activators. 410,000 tested, 0.2% active. AID 624263, 2012; active means well fitted activation curve with a large enough effect; inconclusive means small, poorly fitted or top-dose-only effect; cell line not stated here; further: nearly all actives have a fitted effect of over 65% in size
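Readout is PINK1 immunofluorescence, quantified alongside mitochondrial, cell and nuclear markers by laser-scanning microplate cytometry. Cells from a stable line were exposed to compound titrations (5 concentrations) for 24 hours, with CCCP controls.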
MCF10A rereplic: A quantitative high throughput screen for small molecules that induce DNA re-replication in MCF 10a normal breast cells; MCF 10A DNA re-replication, Hoechst nuclear intensity, 48 h; Potency, µM (doses to about 46.1 µM), hits mostly activators; 350,000 tested, 2.9% active; further: nearly all actives have a fitted effect of over 50% in size
KB-V1 MDR tox: qHTS assay for MDR1-selective chemotherapeutics: Primary screen using the drug-selected MDR subline cells KB-V1. Potency, µM (titrated, usually from 46.1 µM), hits mostly cytotoxic. 400,000 tested, 3.4% active. KB-V1 MDR cells viability, CellTiter-Glo, 72 h; further: nearly all actives have a fitted effect of over 60% in size
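Luminescent ATP read-out (CellTiter-Glo, 10 min) measures survival of drug-selected KB-V1 MDR cells after 72 h, 37 degrees C compound exposure. Medium: phenol-red-free DMEM, 10% FBS. Values from fitted concentration-response curves.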
SW480 rerep: A quantitative high throughput screen for small molecules that induce DNA re-replication in SW480 colon adenocarcinoma cells. SW480 DNA re-replication, Hoechst DNA content imaging, 48 h. Potency, µM (highest dose often 46.1 µM), usual class: activators. 340,000 tested, 1.8% active; further: nearly all actives have a fitted effect of over 55% in size
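Image-based read-out: total Hoechst fluorescence of nuclei (405 nm excitation, 500-530 nm emission), with hits raising the fraction of high-intensity nuclei. SW480 colon cells incubated 48 hr with compounds at 37 C.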
Of the large screens only hits and unclear results are named; the others gave an inactive call. In the library only some 6.7% were active in any assay of this set; here they are far more common. Unless noted, the call rests on the fitted dose curve; in most records, active means well fitted curve in the direction sought with a large enough effect; inconclusive means small, poorly fitted or top-dose-only effect, or another doubt; inactive means no such curve, though single readings can be large; an effect the other way counts as inactive or inconclusive.

Cc1ccc(C(C)C)c(OCC(=O)Nn2c(=O)[nH]c3ccccc3c2=O)c1	KB-V1 MDR tox 21µM
CCOC(=O)CCNC(=O)N1CCCC(N2CCN(c3ccc(OC)cc3)CC2)C1 (configuration not stated)	none
COc1ccc(/C=N/Nc2snc(SC)c2C#N)cc1OC	none
CC(OC(=O)C1=COCCO1)C(=O)NC1CCCC(C)C1C (configuration not stated)	none (no result: MCF10A rereplic, SW480 rerep)
CN(C)S(=O)(=O)c1cccc(-c2nn(-c3ccccc3)cc2/C=C(\C#N)c2nc3ccccc3[nH]2)c1	MCF10A rereplic 3.26µM, SW480 rerep inconclusive
COc1cc(-c2cc(C(=O)Nc3ccc(O)cc3)c3ccccc3n2)cc(OC)c1OC	none
CCOC(=O)[C@]12CCC=C1N(CCC1=CCCCC1)C(=O)[C@H](CC(=O)NCc1cccc3ccccc13)C2	KB-V1 MDR tox inconclusive (no result: MCF10A rereplic, SW480 rerep)
O=C(Nc1ccccc1)N1CCc2ccccc21	none
COc1cccc(NC2c3ccccc3C(=O)N2Cc2ccccc2Cl)c1 (configuration not stated)	MCF10A rereplic inconclusive, SW480 rerep 20.6µM
Cc1nc2ccc(NS(=O)(=O)c3c(F)cc(F)cc3Br)cc2s1	KB-3-1 cytotox inconclusive
Nc1[nH]c(C(=O)c2ccc(Br)cc2)c(-c2ccc(Br)cc2)c1C(=O)NCCc1c[nH]c2ccccc12	KB-3-1 cytotox inconclusive, KB-V1 MDR tox 20.6µM (no result: MCF10A rereplic, SW480 rerep)
Brc1ccc(-c2nnc(-c3ccccc3)c(N3CCSCC3)n2)cc1	KB-V1 MDR tox inconclusive
O=S(=O)(c1ccc(Oc2ccc(Br)cc2)cc1)N1CCOCC1	KB-V1 MDR tox 11.6µM
Cn1c(SCc2c(Cl)cccc2Cl)nnc1-c1cccs1	KB-V1 MDR tox 18.4µM
CCCCOc1ccc(CNC(=O)c2ccc(-c3nc(CN4CCc5ccccc54)c(C)o3)cc2)cc1	KB-3-1 cytotox 18.4µM, KB-V1 MDR tox inconclusive (no result: MCF10A rereplic, SW480 rerep)
CCc1ccc2[nH]c3nc(SCC(=O)NNC(=O)c4ccc(C(C)(C)C)cc4)nnc3c2c1	KB-3-1 cytotox inconclusive, MCF10A rereplic 2.3µM, SW480 rerep 5.8µM
Cc1ccc(N2C(=O)NC(NS(=O)(=O)c3ccccc3)(C(F)(F)F)C2=O)cc1C (configuration not stated)	none
O=C(Nc1ccccc1)N1CCn2c(nc3ccccc32)C1	KB-V1 MDR tox 23µM
N#C/C(=C/c1cccs1)c1ccccn1	none
Cc1ccc(S(=O)(=O)NCC(=O)N(CC(=O)NC2CCCC2)CC2CCCO2)cc1 (configuration not stated)	none
O=C(/C=C/c1ccccc1)CC(O)(c1ccccc1)C(F)(F)F (configuration not stated)	KB-V1 MDR tox 23.1µM, SW480 rerep inconclusive (no result: PINK1 expr mod)
CCCCCCCCN1C(=O)[C@H](CC(=O)NCc2ccc(OC)c(OC)c2)C[C@@]2(C(=O)OC)CC(C)(C)CC=C12	KB-3-1 cytotox inconclusive, KB-V1 MDR tox 20.6µM (no result: PINK1 expr mod, MCF10A rereplic, SW480 rerep)
CON(C)c1nc(OCCNC(=O)OCc2ccc(Cl)cc2C)nc(N(C)C)n1	KB-V1 MDR tox 1.6µM
Cn1c(=O)n(CCc2ccccc2)c(=O)c2c1nc1n2CCCN1Cc1ccccc1	MCF10A rereplic inconclusive, KB-V1 MDR tox 21µM
O=C1/C(=C\c2c(NCCOCCO)nc3ccccn3c2=O)SC(=S)N1Cc1ccco1	MCF10A rereplic 9.2µM, KB-V1 MDR tox inconclusive
CCc1nc2ccc(C(=O)N(C)Cc3ccccc3)cn2c1N(CC)Cc1cccc(Br)c1	none (no result: MCF10A rereplic, SW480 rerep)
NNC(=O)CN1C(c2ccccc2)=Nc2ccc(Br)cc2C1c1ccccc1 (configuration not stated)	none
COc1ccc(NC(=O)C(NC(=O)Cc2cccs2)c2ccc(C)cc2)cc1 (configuration not stated)	MCF10A rereplic inconclusive
O=S(=O)(Cc1ccccc1)N1CCN(c2nc(-c3cccs3)nc3ccccc23)CC1	none (no result: KB-3-1 cytotox, MCF10A rereplic, KB-V1 MDR tox, SW480 rerep)
COc1cc(CN2C[C@@H](CO)O[C@@H](n3cnc4c(NCc5ccco5)ncnc43)C2)cc(OC)c1OC	none (no result: MCF10A rereplic, SW480 rerep)
CCOc1ccc(-c2cc(C(=O)N3CCN(c4cccc(C(F)(F)F)c4)CC3)c3ccccc3n2)cc1	KB-3-1 cytotox 5.8µM, KB-V1 MDR tox inconclusive (no result: MCF10A rereplic, SW480 rerep)
CCOc1ccc(-c2nnn(CC(=O)c3cc(OC)ccc3OC)n2)cc1	KB-3-1 cytotox 14.6µM, MCF10A rereplic inconclusive, KB-V1 MDR tox 5.17µM
CCC12CN3CC(C)(CN(C1)C3c1c[nH]c3ccccc13)C2=O (configuration not stated)	none (no result: MCF10A rereplic, SW480 rerep)
COc1ccccc1N1CCN(c2ccc([N+](=O)[O-])cc2Cl)CC1	KB-3-1 cytotox 16µM, MCF10A rereplic 7.3µM, KB-V1 MDR tox 5.8µM, SW480 rerep 18µM
CC(=O)c1ccc(N2CCN(C(=S)Nc3cc(C)ccn3)CC2)cc1	KB-3-1 cytotox inconclusive (no result: PINK1 expr mod, MCF10A rereplic, SW480 rerep)
COc1ccc(CNC(=O)C2CC(c3cccc([N+](=O)[O-])c3)=NO2)cc1 (configuration not stated)	MCF10A rereplic 9.2µM
COc1cc(OC)c(NS(=O)(=O)c2ccc3c(c2)NC(=O)CO3)cc1Cl	none
COc1ncc2nc(-c3cn(C)c4ccccc34)c(=O)n(C[C@H]3CCCO3)c2n1	none (no result: KB-3-1 cytotox, MCF10A rereplic, KB-V1 MDR tox, SW480 rerep)
CCCNC(=O)c1cc(C2CCCN(C(=O)c3cc(C(C)(C)C)nn3C)C2)on1 (configuration not stated)	none (no result: MCF10A rereplic, SW480 rerep)
CCCCC[C@H]1CN(CCCC)C(=O)[C@@H]1CC(=O)NCc1ccc(OC)cc1	KB-V1 MDR tox inconclusive
CCCc1[nH]n(-c2ccc(F)cc2)c(=O)c1C=Nc1cccc(F)c1	KB-3-1 cytotox 5.8µM, MCF10A rereplic inconclusive, KB-V1 MDR tox inconclusive, SW480 rerep inconclusive
O=C(NNS(=O)(=O)c1ccc(Cl)cc1)c1cnn(-c2ccccc2)c1-n1cccc1	none
CCC(=O)[C@@H](C)[C@@H](OC(C)=O)[C@H](C)C[C@@H](C)[C@H]1OC(=O)C[C@@]2(O)CC=C(C)C(O2)C(C)=CCCC[C@H](O[C@H]2C[C@@H](OC(N)=O)[C@H](OC(C)=O)[C@@H](C)O2)C=C[C@H](C)C[C@H]1C	KB-3-1 cytotox 1.3µM (no result: MCF10A rereplic, SW480 rerep)
CCCCSc1nnc([C@H](C)NC(=O)OC(C)(C)C)o1	KB-V1 MDR tox 13µM
CCN(CC)c1nn2c(=O)c(C(=O)NCc3ccccc3Br)cnc2s1	none (no result: KB-3-1 cytotox, MCF10A rereplic, KB-V1 MDR tox, SW480 rerep)
Cc1csc2nc(COc3ccc(NC(=O)COc4ccc(F)cc4)cc3)cc(=O)n12	none (no result: MCF10A rereplic, SW480 rerep)
COc1ccc(Cl)cc1NC(=O)C(C)Sc1nnc(C2CC2)n1C1CC1 (configuration not stated)	KB-V1 MDR tox 18.4µM
Cc1cccc(-c2oc3ccc(-c4ccc5c(c4)OCO5)cc3c2/C=C/c2ccc(N)cc2)c1	MCF10A rereplic inconclusive, KB-V1 MDR tox inconclusive, SW480 rerep 16.4µM
COc1ccc(C(=O)N/N=C/c2cc(Br)ccc2O)cc1OC	KB-3-1 cytotox inconclusive, MCF10A rereplic inconclusive, KB-V1 MDR tox 21µM, SW480 rerep inconclusive
